# Out of some 220,000 compounds screened, about 370 (0.17%) were called active.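 How the source made its calls: active means inhibition above the mean inhibition of all tested compounds plus 3 SD, set separately per screening campaign (cut at about 2.9% in these data); inactive means the rest.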 This excerpt belongs to a sample that is enriched for actives.
# Target: Eukaryotic translation initiation factor 2-alpha kinase 3 (Homo sapiens) (UniProt Q9NZJ5)
# Assay: SEAP translation reporter rise after PERK-DD activation – CHO PERK-DD cells, SEAP luminescence, HTS, PERK inhibitor project, primary screen (AID 1416);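 further: PERK kinase domain activated by AP20187 dimerizer at 100 nM; 0% = DMSO with dimerizer and 100% = rapamycin at 8.4 µM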
# Settings: CHO PERK-DD fusion, at 5.6 µM, active compounds read high
# Eukaryotic translation initiation factor 2-alpha kinase 3 (Homo sapiens), sequence (Q9NZJ5 whole entry, looked up, the tested form may be a part): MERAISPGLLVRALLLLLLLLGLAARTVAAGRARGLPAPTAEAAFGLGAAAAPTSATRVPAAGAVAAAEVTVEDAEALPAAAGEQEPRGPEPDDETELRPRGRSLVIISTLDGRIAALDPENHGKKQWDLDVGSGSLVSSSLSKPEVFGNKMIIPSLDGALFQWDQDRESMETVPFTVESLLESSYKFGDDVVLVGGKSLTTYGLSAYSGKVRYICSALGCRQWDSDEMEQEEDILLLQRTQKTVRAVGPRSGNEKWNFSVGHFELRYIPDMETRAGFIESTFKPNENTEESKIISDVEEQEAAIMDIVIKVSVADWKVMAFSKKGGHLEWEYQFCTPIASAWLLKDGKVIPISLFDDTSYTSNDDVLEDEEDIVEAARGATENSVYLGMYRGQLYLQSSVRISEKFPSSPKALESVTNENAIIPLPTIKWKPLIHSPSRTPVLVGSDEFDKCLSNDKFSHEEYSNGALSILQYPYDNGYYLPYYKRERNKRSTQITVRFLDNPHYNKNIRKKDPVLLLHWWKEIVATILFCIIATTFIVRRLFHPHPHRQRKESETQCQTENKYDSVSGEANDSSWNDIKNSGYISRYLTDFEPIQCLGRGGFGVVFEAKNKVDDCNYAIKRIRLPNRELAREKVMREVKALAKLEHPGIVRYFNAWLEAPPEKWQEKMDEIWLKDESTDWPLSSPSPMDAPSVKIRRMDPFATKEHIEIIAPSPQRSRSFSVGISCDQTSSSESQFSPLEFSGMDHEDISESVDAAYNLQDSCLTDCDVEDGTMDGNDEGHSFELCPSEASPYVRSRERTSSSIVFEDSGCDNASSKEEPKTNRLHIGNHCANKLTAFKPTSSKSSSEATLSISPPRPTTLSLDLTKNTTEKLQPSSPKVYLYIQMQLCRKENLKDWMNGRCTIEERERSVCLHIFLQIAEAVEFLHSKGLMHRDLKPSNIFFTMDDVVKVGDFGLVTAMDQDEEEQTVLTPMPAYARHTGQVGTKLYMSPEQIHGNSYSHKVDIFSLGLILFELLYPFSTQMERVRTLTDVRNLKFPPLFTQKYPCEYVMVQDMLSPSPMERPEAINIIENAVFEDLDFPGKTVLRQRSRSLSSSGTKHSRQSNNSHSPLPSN
row,Compound,inhibition
1,O=C(Nc1ccc(Cl)cc1)OCc1cc(-c2ccccc2)on1,0.13% (inactive)
2,O=C1C(Cc2ccc(O)cc2)NC(=S)N1Cc1ccccc1 (stereo not drawn),3.13% (active)
3,CCC(C)NCCOCCOc1ccc(Br)cc1C (stereo not drawn),-0.24% (inactive)
4,CCc1cc(C(N)=O)c(NC(=O)c2ccc(OC)cc2)s1,0.45% (inactive)
5,Cc1ccc2cc(/C=N/NC(=O)[C@@H]3CCCN3)c(Cl)nc2c1,-0.87% (inactive)
6,CCOC(=O)CSc1nc2sc3c(c2c(=O)[nH]1)CC(C)(C)OC3,2.96% (active)
7,Cc1cc(=O)[nH]c(N/N=C/c2c(C)nn(-c3ccccc3Cl)c2Cl)n1,0.41% (inactive)
8,CC(C)CCSc1ncnc2c1oc1nc3c(cc12)COC(C)(C)C3,-0.1% (inactive)
9,N#Cc1c(NC(=O)c2ccc(N3CCOCC3)c([N+](=O)[O-])c2)sc2c1CCCC2,0.19% (inactive)
10,Cc1ccc(Oc2cnn(-c3ccccc3)c(=O)c2Br)cc1,2.99% (active)
11,CCCS(=O)(=O)N1CCC(CCOc2ccccc2)(C(=O)OCC)CC1,-0.64% (inactive)
12,CCOc1cnc(C(=O)NNC(=O)c2ccccc2Br)o1,1.53% (inactive)
13,Cc1ccccc1-n1nc(C)c2cc(C(=O)NC3CC3)sc21,-1.39% (inactive)
14,COc1ccc(CN2CCCC(CNC(=O)c3ccc(F)cc3)C2)cc1OC (stereo not drawn),0.78% (inactive)
15,O=S(=O)(c1ccc(NC(=S)NN=C(C2CC2)C2CC2)cc1)N1CCOCC1,1.01% (inactive)
16,O=C(NC(=O)c1cc(OCC(F)(F)F)ccc1OCC(F)(F)F)Nc1ccccc1,0.87% (inactive)
17,O=C(c1cccc(S(=O)(=O)N2CCCC2)c1)N(Cc1ccco1)C1CCS(=O)(=O)C1 (stereo not drawn),0.31% (inactive)
18,C#CCNC(=O)C1=C[C@@H](c2ccccc2)[C@H](CCCO)[C@@H](OCC)O1,0.82% (inactive)
19,Cc1nn(-c2ccccc2)c(-n2cccc2)c1C(=O)O,0.88% (inactive)
20,Cc1cc(C)n(CC(O)CN(c2ccccc2)S(=O)(=O)c2ccc3ccccc3c2)n1 (stereo not drawn),0.84% (inactive)
21,Cc1cccc(C(=O)Nc2ccc(C(=O)/C=C/c3cccs3)cc2)c1,-1.44% (inactive)
22,CCOC(=O)Cn1c(SC)nc2sc3c(c2c1=O)CC(C)(C)OC3,0.18% (inactive)
23,Cc1c(-c2ccccc2)cn2c1-c1ccc(C)n1CC2,0.83% (inactive)
24,C=CCSc1nc2ccccc2[nH]1,-0.36% (inactive)
25,COc1ccccc1Cn1c(C)nnc1-c1cnn(C)c1N,0.89% (inactive)

row,Compound,inhibition
1,COC(OC)c1ccnc(SCc2ccccc2Cl)n1,1.69% (inactive)
2,CC(=O)N1CCN(S(=O)(=O)c2ccc(C)c([N+](=O)[O-])c2)C1C(C)C (stereo not drawn),0.34% (inactive)
3,CC(=O)Nc1cccc(/C(C)=N/NC(=O)c2c(-c3ccccc3Cl)noc2C)c1,-0.07% (inactive)
4,CCC(C)OC(=O)C(C)Oc1ccc(-c2ccccc2)cc1 (stereo not drawn),-0.27% (inactive)
5,O=C(NCCc1ccc(F)cc1)c1n[nH]c2ccccc12,0.75% (inactive)
6,COc1cccc(-c2ccc(C#N)c(SCC(=O)NCCc3ccc(Cl)cc3)n2)c1,1.75% (inactive)
7,COc1ccccc1N=C(C)C1=C(O)COC1=O,0.22% (inactive)
8,N#Cc1c(NCCO)ccc([N+](=O)[O-])c1NCCO,3.54% (active)
9,CCN(CC)CCNc1ccc(Cl)cc1[N+](=O)[O-],-0.09% (inactive)
10,CCCCn1nc(C(=O)Nc2ccc(S(=O)(=O)Nc3ncccn3)cc2)c2ccccc2c1=O,0.72% (inactive)
11,CC(CO)(CO)NC(=O)c1ccc(=O)[nH]n1,1.5% (inactive)
12,C[C@H](NC(=O)NCCc1ccccc1)C(=O)O,1.63% (inactive)
13,CSc1ccc(NC(=O)/C=C/C(=O)O)cc1,0.87% (inactive)
14,O=C(O)CC1(CC(=O)Nc2cccc(C(F)(F)F)c2)CCCC1,1.02% (inactive)
15,COCCNC(=O)CN(C(=O)CCC(=O)Nc1cc(C)on1)c1ccc(C)cc1C,3.05% (active)
16,O=[N+]([O-])c1ccc(NCCCO)c(C(F)(F)F)c1,0.52% (inactive)
17,O=C(Cn1cnc2ccccc21)N/N=C/c1ccco1,-0.07% (inactive)
18,C=C(C)CSc1nnc(-c2ccc(C)cc2)n1N,0.46% (inactive)
19,COc1ccc(C(F)(F)F)cc1N/C=C\c1nnnn1-c1ccc(C)cc1,1.24% (inactive)
20,O=C(Nc1ccccc1)OCc1cn(-c2ccc(Cl)cc2)nn1,1.21% (inactive)
21,Nc1ccc(S(=O)(=O)Nc2nccc(/C=C/c3ccc(Br)s3)n2)cc1,1.17% (inactive)
22,CC(=O)NCc1ccc(S(=O)(=O)NC2CCN(Cc3ccccc3)CC2)cc1,1.04% (inactive)
23,NC(=O)Cc1ccc2sc(-c3ccccc3)nc2c1,0% (inactive)
24,O=C(c1ccco1)N1CCN(C(=O)C2CCCN(S(=O)(=O)c3cccc4nsnc34)C2)CC1 (stereo not drawn),0.2% (inactive)
25,CC(=O)Nc1ccccc1NC(=O)c1cc(C)cc(C)c1,0.02% (inactive)

row,Compound,inhibition
1,CC(CC(=O)Nc1ccccc1)n1ccnc1 (stereo not drawn),0.1% (inactive)
2,Cc1cccc(C)c1NC(=S)N(Cc1cccnc1)Cc1ccccc1Cl,-0.05% (inactive)
3,Cc1c(Cl)c([N+](=O)[O-])nn1CC(=O)NCC1CCCO1 (stereo not drawn),0.38% (inactive)
4,CCOC(=O)C1=C(C)N=C2c3ccccc3C(=O)C2C1c1ccc(Br)cc1 (stereo not drawn),0.04% (inactive)
5,Cc1nc(CN2CCN(C(=O)CCc3nnc(Cc4c[nH]c5ccccc45)o3)CC2)cs1,0.14% (inactive)
6,CCOC(=O)CN1C(=O)N[C@@H](c2ccc(Br)cc2)C(C(C)=O)=C1C,0.08% (inactive)
7,CCC1(C)Cc2c(sc3nc(SC)[nH]c(=O)c23)CO1 (stereo not drawn),-0.25% (inactive)
8,CC1=NN(C(C)C)C(=O)C1,0.1% (inactive)
9,Cc1ccc(S(=O)(=O)N(Cc2ccc(Cl)cc2)c2ccccc2C(=O)NCc2cccnc2)cc1,-0.82% (inactive)
10,CN1CCN(c2ccc(NC(=O)c3ccc4c(c3)[nH]c(=O)n4Cc3ccc(F)cc3)cc2)CC1,0.51% (inactive)
11,O=C(COc1ccc([N+](=O)[O-])cc1Cl)Nn1cnnc1,0.99% (inactive)
12,CC1CN(C2CCN(C(=O)COc3ccccc3)CC2)CC(C)O1 (stereo not drawn),0.89% (inactive)
13,COc1ccccc1CN(C)C(=O)C1(c2ccc(Cl)cc2)CC1,0.49% (inactive)
14,NCC(=O)c1cccc2ccc[n+]([O-])c12,-0.12% (inactive)
15,CC(C)C[C@H](NC(=O)NCCc1ccc(Cl)cc1)C(=O)O,3.16% (active)
16,O=C(CN1CCc2ccccc21)NC(c1ccccc1)c1ccccc1,-0.59% (inactive)
17,CCN1CCN(C(=O)CCN2C(=O)c3ccccc3C2=O)CC1,1.42% (inactive)
18,CCOC(=O)Cc1ncccc1C(=O)Nc1ccc(OC(F)(F)F)cc1,0.3% (inactive)
19,CC1CC(=S)Nc2ccccc2N1Cc1ccccc1 (stereo not drawn),0.04% (inactive)
20,COc1cccc(Nc2nnc(SCC(=O)N3CC(=O)Nc4ccccc43)s2)c1,0.32% (inactive)
21,CCOCCn1c(-c2ccccc2)nc2ccccc21,-1.39% (inactive)
22,COc1ccc(CC(NC(C)=O)C(=O)NC2CCN(C(=O)c3ccc(OC)c(OC)c3)CC2)cc1OC (stereo not drawn),0.49% (inactive)
23,CCc1ccc(N(CC(=O)Nc2sc3c(c2C(=O)OC)CCCC3)S(C)(=O)=O)cc1,0.54% (inactive)
24,O=[N+]([O-])c1ccc2c(c1)C(O)n1nc(-c3ccccc3)nc1S2 (stereo not drawn),1.41% (inactive)
25,CCN(CC)CC1(O)CCN(C(=O)c2ccc(Cl)c(Cl)c2)CC1,1.07% (inactive)

row,Compound,inhibition
1,Cc1nn(CC2CC2)c(=O)n1N(C)c1ncc(C(F)(F)F)cc1Cl,1.31% (inactive)
2,COc1ccc2[nH]c3ccc(OC)cc3c2c1,-0.09% (inactive)
3,O=C(CCNc1n[nH]c(=O)[nH]c1=O)N/N=C\c1ccc(Br)cc1,1.9% (inactive)
4,CC1=C(C(=O)N(C)C)C(c2ccccc2OC(F)F)NC(=O)N1 (stereo not drawn),1.73% (inactive)
5,O=C(NC(=O)N1CCOCC1)c1ccccc1,0.27% (inactive)
6,COC(=O)C1=C(C)NC(=O)CC1c1ccccc1OC (stereo not drawn),0.25% (inactive)
7,CC(=O)C1(C)N(O)C(C)(C)C(c2cccs2)=[N+]1[O-] (stereo not drawn),0.19% (inactive)
8,CSCC[C@H](NC(=O)NCCc1ccc(F)cc1)C(=O)O,0.4% (inactive)
9,Cc1ccc(NNC(=O)C2CCC2)cc1C,0.43% (inactive)
10,CCOc1ccc(/C=N/NC(=O)CSc2ccccn2)cc1O,-0.92% (inactive)
11,Cc1nnc(SCC(=O)NC2CCCC2)s1,3.36% (active)
12,Cc1ccc2c(c1)NCC(C(=O)NC1CCC(C)CC1)O2 (stereo not drawn),0.88% (inactive)
13,CN(C)C(=O)c1cc(Br)ccc1Cl,2.54% (inactive)
14,O=C(Nc1cccnc1)c1cc([N+](=O)[O-])ccc1Cl,1.12% (inactive)
15,CCOc1ccc(C(=O)NC(=S)Nc2ccc(N3CCOCC3)c(Cl)c2)cc1[N+](=O)[O-],1.74% (inactive)
16,CCCCC(CC(C)O)c1n[nH]c(=S)n1-c1ccccc1 (stereo not drawn),0.58% (inactive)
17,O=C(NNC(=O)C1CCN(c2ncccn2)CC1)c1ccccc1,1.78% (inactive)
18,Cc1nnc(SCC(=O)Nn2cnnc2)s1,0.16% (inactive)
19,CS(=O)(=O)N(CC(=O)Nc1ccc(F)cc1F)c1cccc([N+](=O)[O-])c1,1.41% (inactive)
20,C=CCSc1nc(N)cc(=O)[nH]1,2.99% (active)
21,CC(C)CNC(=O)CC(NCC(C)C)C(=O)O (stereo not drawn),0.39% (inactive)
22,CCOC(=O)Cc1cc(=O)[nH]c(=O)[nH]1,1.51% (inactive)
23,COCc1c(C(=O)N/N=C/C2CC=CCC2)nnn1-c1nonc1N (stereo not drawn),0.44% (inactive)
